Only some compounds are listed: those with a hit (about 6.2% of all), similar ones and a draw of the others.
NR3A LBD binder: modulators (binders) of human NR3A ligand-binding domain; NR3A LBD differential scanning fluorimetry, Tm shift; 0% = protein alone, 100% = glycine-bound protein; actives 2.5% (n = 340,000); Tm shift relative to glycine control, % at 25 µM;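 active means melting temperature shift of at least 10% of the positive control shift, at one fixed dose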
SUMO Mot1 rescue: SUMOylation pathway inhibition by Mot1-301 growth rescue. AID 2716. growth rescue, % at 18.8 µM. S. cerevisiae Mot1-301 growth rescue, ATP luminescence, 38.5C; percent above DMSO median, 100 means doubled. actives 1% (n = 320,000);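 active means every valid replicate shows activation above 250% relative to neutral control wells; inactive means the rest, any valid replicate at or below 250%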;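 further: OY570 slx delta 5 strain wells were the positive control but not used for scaling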
Cardio protect: modulators protecting cardiomyocytes from myocardial damage. H9c2 cardiomyocytes, H2O2 injury protection, ATPLite, 2 h. actives 0.63% (n = 360,000). protection from H2O2 cell death, % at 20 µM;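 active means compounds giving at least 50% protection of heart cells from peroxide-induced death in the single-dose screen, raw or plate-pattern-corrected value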;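 further: 0% = DMSO wells with peroxide and 100% = DMSO wells without peroxide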
NTR1 ag: agonists of human neurotensin receptor NTR1 | P30989 | NTR1-U2OS beta-arrestin-GFP spot imaging, agonist mode | activation, % at 20 µM | actives 0.17% (n = 330,000) | AID 493036;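 active means activation at or above 40% of the spot to cytoplasm intensity ratio, with at least 20 cells analyzed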;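 further: 0% = DMSO without peptide and 100% = 100 nM NTR1 peptide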
AI-2 QS mod: modulates the Vibrio harveyi AI-2 quorum sensing system; Vibrio harveyi JMH597 AI-2 luminescence/OD600 ratio, 9 h; stronger effect = lower value; strain lacks LuxN and CqsS sensors; 0 = neutral-control median; activity change, % at 7.5 µM; actives 0.4% (n = 300,000); AID 2094; in the data active means activity change below about -75%, passing the limit was not always enough;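 further: luminescence divided by OD600 gain over 9 h not by final OD600 alone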
AHR activator: activates the human aryl hydrocarbon receptor; actives 2.5% (n = 320,000); P35869; AHR-responsive luciferase reporter cells, luminescence; activation, % at 5 µM; in the data active means activation above about 47%;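 further: 0% = vehicle wells and 100% = reference agonist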
AHR act cf: confirmation of human aryl hydrocarbon receptor activators; actives 87% (n = 2,300); shares compounds with AHR activator; activation, % at 9 µM; AID 2845; human cells, AHR-responsive luciferase reporter, luminescence; in the data active means activation above about 49%;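 further: HepG2 hepatoma cells carrying a DRE-driven firefly luciferase reporter; 0% = vehicle wells and 100% = reference agonist wells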
PXR counter: PXR activation, counter-screen for AHR activators; activation, % at 11.6 µM; actives 88% (n = 2,300); cell-based PXR reporter, luciferase luminescence; shares compounds with AHR activator; in the data active means activation above about 11%;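 further: human hepatoma DPX-2 cells expressing full-length human PXR; 0% = DMSO and 100% = reference agonist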
Target sequence (O75469 whole entry, looked up): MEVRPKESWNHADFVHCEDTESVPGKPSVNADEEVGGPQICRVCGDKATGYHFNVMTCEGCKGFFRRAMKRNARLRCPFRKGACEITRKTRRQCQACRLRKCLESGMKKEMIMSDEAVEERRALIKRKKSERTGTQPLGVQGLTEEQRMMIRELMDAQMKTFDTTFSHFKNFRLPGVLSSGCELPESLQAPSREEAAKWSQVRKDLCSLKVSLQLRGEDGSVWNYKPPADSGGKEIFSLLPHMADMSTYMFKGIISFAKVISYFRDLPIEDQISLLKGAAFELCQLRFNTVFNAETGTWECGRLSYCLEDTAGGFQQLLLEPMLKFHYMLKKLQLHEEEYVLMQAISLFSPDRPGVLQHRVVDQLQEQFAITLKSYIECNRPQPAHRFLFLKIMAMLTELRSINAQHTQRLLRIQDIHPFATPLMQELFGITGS
An asterisk follows results filed as active; . = no result given.

SMILES | NR3A LBD binder | SUMO Mot1 rescue | Cardio protect | NTR1 ag | AI-2 QS mod | AHR activator | AHR act cf | PXR counter
Cn1c(NC(=O)CCc2ccccc2)cc(=O)n(C)c1=O | 0.4 | -5.2 | -17.9 | 1.6 | 10.0 | 148.6* | 108.6* | 24.5*
O=C(NNC(=S)Nc1cccc(Cl)c1)c1ccccc1OC(F)F | 0.2 | -5.4 | -4.9 | 0.3 | 29.0 | 85.2* | 126.3* | 27.4*
Cc1cc(C)nc(NN=CC2=C(N3CCOCC3)/C(=C/c3ccc(Cl)cc3)CC2)n1 | -6.7 | . | 21.4 | . | . | . | . | .
Cn1c(=O)c(-c2ccccc2)nn2c3ccccc3nc12 | 1.3 | . | -1.6 | 2.8 | 9.8 | 109.6* | 130.8* | 18.8*
CCN(CC)C(=O)c1sc2nc(-c3ccccn3)[nH]c(=O)c2c1C | 1.4 | -14.9 | 16.7 | 2.4 | 17.5 | 83.2* | 40.8 | 52.0*
O=C(COc1ccc(Br)cc1F)NC1CC1 | 0.7 | 0.4 | -4.4 | 3.4 | . | -1.0 | . | .
Cc1nc2ccccn2c1C(=O)Nc1ccc(Cl)cc1 | 7.1 | 10.0 | -3.1 | -1.1 | 17.8 | 91.4* | 152.4* | 15.7*
O=C(Nc1nc2c(s1)CCc1ccccc1-2)c1cccs1 | 4.6 | -2.4 | -4.1 | 21.4 | -2.3 | 85.5* | 158.0* | 19.7*
COc1cccc2sc(=NC(=O)CS(=O)(=O)c3ccc(Cl)cc3)n(C)c12 | . | 4.9 | -19.0 | 12.6 | 28.8 | 8.9 | . | .
CSc1nc2[nH]c3c(c2c2nnnn12)CCCC3 | 6.0 | -2.1 | -15.9 | 1.4 | 13.2 | 115.6* | 106.9* | 44.3*
N/C(=N\c1nc2ccccc2o1)NC(=O)c1ccc(F)cc1 | -2.1 | -7.5 | 1.8 | -0.7 | 16.7 | 82.8* | 144.8* | 29.6*
Cc1ccc(-n2c(SCC(=O)N/N=C/c3c(C)nn(-c4ccccc4)c3C)nc3ccccc3c2=O)cc1 | 0.2 | -8.8 | 12.3 | 6.5 | 19.7 | 5.6 | . | .
CCc1nc2oc3ccccc3c(=O)c2c(=O)n1CCOC | -0.3 | -1.5 | -3.6 | 0.1 | 38.1 | 19.3 | . | .
CCOC(=O)c1cnc2c(ccc3ccccc32)c1NCCCN(C)C | -1.2 | 22.2 | 8.8 | 0.0 | -1.4 | -0.8 | . | .
Cc1ccc2c(c1)N=C(c1ccc(Cl)cc1)CO2 | -7.7 | 3.6 | -15.0 | 3.3 | 18.8 | 135.4* | 107.8* | 30.9*
O=C(CC1NCCNC1=O)Nc1ccccc1 (stereo not given) | -1.6 | 9.2 | 4.0 | -0.8 | 18.0 | -1.0 | . | .
O=c1[nH][nH]c(C(F)(F)F)c1C=Nc1ccccc1 | 0.2 | 21.2 | 10.5 | 0.7 | 5.8 | -0.1 | . | .
CC1=C(C(=O)OC2CCCCC2)C(c2ccc(F)cc2)NC(=O)N1 (stereo not given) | 0.1 | 0.3 | -7.0 | 0.4 | 8.6 | 0.4 | . | .
O=C(OCCc1cc2ccccc2c(=O)o1)N1CCOCC1 | -0.8 | 0.7 | 7.8 | -1.7 | . | 11.5 | . | .
Cc1cc(NC(=O)COc2coc(CN3CCN(c4ccc(F)cc4)CC3)cc2=O)no1 | 1.1 | 7.5 | -0.2 | -0.6 | 19.8 | -3.5 | . | .
O=C(Nc1ccc(Cl)cc1)c1ccc(Br)cc1F | -2.3 | 7.4 | -14.9 | 3.7 | 23.0 | 96.9* | 130.5* | 64.8*
COc1cccc(CN2C(=O)CCC2(C)C(=O)NCCc2ccc(OC)c(OC)c2)c1 (stereo not given) | 0.1 | -13.0 | -3.2 | -2.2 | 9.7 | 1.6 | . | .
Cc1ccc(N2CC(C(=O)NCCN3CCOCC3)CC2=O)cc1C (stereo not given) | 2.3 | -0.2 | -6.8 | -0.1 | 10.5 | 2.3 | . | .
CCCCC[C@@H]1[C@H]2[C@H]3C(=O)N(c4ccccc4)C(=O)[C@H]3CC(=O)[C@H]2[C@H](c2ccccc2)N1S(=O)(=O)c1ccc(C)cc1 | . | . | 1.1 | . | . | . | . | .
O=C(O)c1ccccc1Nc1ccc([N+](=O)[O-])c2nonc12 | 3.7 | 173.1 | -7.7 | 0.2 | 8.5 | 0.6 | . | .
SMILES | NR3A LBD binder | SUMO Mot1 rescue | Cardio protect | NTR1 ag | AI-2 QS mod | AHR activator | AHR act cf | PXR counter
N#CC1=C(N)Nc2ncnn2C1c1ccccc1 (stereo not given) | . | 121.0 | . | 1.2 | 34.6 | 4.2 | . | .
O=C(O)c1cc([N+](=O)[O-])cc2c1C=Cc1ccccc1O2 | 6.3 | -12.0 | -2.0 | -1.5 | -21.0 | 12.8 | . | .
Sc1oc(-c2ccccc2)cc1C=Nc1ccccc1 | 14.0* | 24.0 | -0.2 | 2.3 | 6.9 | 79.5* | 38.6 | 20.2*
O=C(CNC(=O)c1ccccc1)N/N=C/c1cn[nH]c1-c1ccccc1 | -0.5 | 1.6 | 9.1 | -1.1 | 17.9 | 145.9* | 92.5* | 20.1*
COc1ccc(N(CC(=O)NCCSCc2cccc(Cl)c2)S(C)(=O)=O)cc1Cl | -4.0 | 3.9 | -0.7 | 1.0 | 14.7 | 2.6 | . | .
CCOC(=O)C1(Cc2ccccc2C)CCCN(C(=O)c2ccc(OC)o2)C1 (stereo not given) | 0.6 | -3.7 | -0.5 | 0.6 | 23.1 | -2.0 | . | .
O=C(Nc1c(C(=O)O)[nH]c2ccccc12)c1cccc(C(F)(F)F)c1 | 2.9 | -9.6 | 13.9 | -1.0 | 12.4 | 13.1 | . | .
CCCN(CCC)C(=O)c1ccc2nc(-c3ccc(OC)c(OC)c3)c(-c3ccc(OC)c(OC)c3)nc2c1 | -1.2 | -11.6 | 12.8 | 0.6 | 18.4 | -1.2 | . | .
Cc1cc(-c2n[nH]c(=S)n2/N=C/c2sccc2C)n[nH]1 | 0.2 | -7.1 | 3.2 | -1.5 | 19.3 | 111.5* | 91.5* | 25.0*
COc1cc(C(=O)Nc2ccc(S(=O)(=O)N3CCCCC3)cc2)ccc1OCC(=O)N1CCOCC1 | 0.5 | . | -5.0 | . | . | . | . | .
Cc1ccc(/C=N/NC(=O)c2cccc3ccccc23)o1 | 1.3 | 44.0 | 1.1 | 0.3 | 18.6 | 7.8 | . | .
O=S(=O)(Cc1ccccc1)N1CCCc2ccccc21 | -1.9 | 10.4 | 4.4 | -0.5 | 9.7 | 124.6* | 113.9* | 80.1*
Cc1c(C)c2ccc(OCC(=O)Nc3ccc(S(N)(=O)=O)cc3)c(C)c2oc1=O | -0.7 | -0.5 | -8.0 | 1.2 | 19.3 | -1.4 | . | .
O=C(N/N=C/c1ccsc1)c1c[nH]c2ccccc12 | 31.1* | 5.1 | -2.3 | 1.2 | 23.3 | 127.8* | 114.8* | 21.9*
Clc1cccc(-c2ccc(-c3nc4ccccn4c3NCc3ccccc3)cc2)c1 | 20.5* | . | -16.0 | 5.2 | . | 97.6* | 70.8* | 7.0
Cc1ccc(NC(=O)NNC(=O)COc2ccc(Cl)cc2)cc1 | 7.1 | -6.9 | -1.7 | -1.0 | 1.7 | 2.0 | . | .
CN(C)c1nc(-c2ccccc2)ns1 | -0.1 | 6.2 | -1.4 | 1.0 | 11.8 | -2.8 | . | .
Cc1cc(Nc2ccc(Br)cc2)n2nc(C)nc2n1 | 0.5 | -4.1 | 16.3 | -0.6 | 17.9 | 106.6* | 88.4* | .
COc1ccc(-c2[nH]c(-c3ccc(C)cc3)nc2SCC(=O)NCc2ccco2)cc1OC | -1.4 | 23.5 | -5.9 | -0.9 | 21.0 | 120.6* | 84.8* | 12.4*
O=C(/C=C/c1ccc(F)cc1)N1CCc2ccccc2C1 | 1.1 | 94.8 | 1.1 | -1.2 | . | 100.0* | 135.8* | 59.6*
CCCS(=O)(=O)NC(=O)C1(C)CCCN(C(=O)c2cc(C)n(C(C)(C)C)n2)C1 (stereo not given) | . | . | -1.3 | . | . | . | . | .
N=C1S/C(=C\c2ccco2)C(=O)N1c1nccs1 | -1.1 | -7.3 | 19.6 | 7.6 | 45.0 | 112.2* | 111.3* | 10.2*
c1ccc(Cn2nnnc2C(c2cccs2)N2CCCCCC2)cc1 (stereo not given) | 4.2 | 45.4 | -19.4 | 6.6 | 21.3 | 1.6 | . | .

Source: PubChem (several laboratories)
